test: inhibition of PEG-3 promoter-driven reporter – cell-based, HeLa, luciferase, CREF/GAPDH counter-screen panel, dose response (AID 624167); conditions: CREF/GAPDH counter-screens; run 2, dose range 1, at 100 µM (top of the series)

SMILES | inhibition
CN1C/C(=C/c2ccccc2[N+](=O)[O-])C(=O)/C(=C\c2ccccc2[N+](=O)[O-])C1 | 53.9%
O=[N+]([O-])c1nn(-c2ccc3c(c2)OCCO3)n(O)c1=Nc1ccc(Cl)cc1 | 80.8%
CN(O)C(=S)c1ccccc1 | 14.9%
CCCCC(=O)NC(c1ccccc1)c1ccc2cccnc2c1O (stereo not drawn) | 45.2%
C/C(=N\NC(=O)c1cc(C2CC2)nc2ccccc12)c1ccc(O)cc1O | -6.29%
COc1ccc(-n2c(O)c(/C=N/Nc3nc(C)cc(C)n3)c3ccccc3c2=O)cc1OC | -21.1%
O=C(Nc1ccccc1C(=O)Nc1nnc(C(F)(F)F)s1)c1ccccc1 | 60.9%
Cc1ccc(OCC(=O)c2cc(C)n(-c3ccccc3)c2C)c([N+](=O)[O-])n1 | 65.4%
COc1ccc(C(NC(C)=O)c2ccc3cccnc3c2O)c(OC)c1 (stereo not drawn) | 0.125%
O=C(CCl)N1c2ccccc2Sc2ccc3ccccc3c21 | 100%
Cc1oc(-c2ccc3c(c2)OCCO3)cc1C(=O)O | 97.9%
O=C(c1ccco1)N1CCN(C(c2ccccc2Cl)c2nnnn2Cc2cccs2)CC1 (stereo not drawn) | 72.3%
Cc1cc(C(=O)Nc2cccc(C(=O)O)c2)oc1C | 92.8%
CCCCCCCNC(=O)C1(CC2CC(c3cccc(Br)c3)=NO2)CCNCC1 (stereo not drawn) | 99.3%
Cc1cc(C)c(C)c(S(=O)(=O)N2CCN(C(=O)c3cc(=O)[nH]c4ccccc34)CC2)c1C | 80.6%
Clc1ccccc1/C=C/c1nc(-c2ccccn2)no1 | 96.2%
COc1cc(/C=C2\SC(=Nc3ccccc3OC)NC2=O)ccc1O | 39.3%

SMILES | inhibition
Cc1cc(NC(c2ccc(Cl)cc2)c2ccc3cccnc3c2O)no1 (stereo not drawn) | 55.8%
COc1ccc(Nc2ncnc3ccc(Br)cc23)c(OC)c1 | 93.7%
CN(C(=O)COC(=O)/C=C/c1cccc([N+](=O)[O-])c1)C1CCS(=O)(=O)C1 (stereo not drawn) | -31.8%
CN1OC[C@@H]2CN(S(=O)(=O)c3cccc(C(F)(F)F)c3)[C@H](c3ccc(-c4cc5ccccc5o4)cc3)C[C@@H]21 | 70.9%
CCCC(=O)NC(c1ccc(OC)cc1)c1ccc2cccnc2c1O (stereo not drawn) | 69%
CN(C)CC1CCC/C(=C\c2ccc(OC(=O)c3ccc(Cl)cc3)cc2)C1=O (stereo not drawn) | 84.9%
CS(=O)(=O)Nc1cccc(NC(=O)C2Cc3c(-c4ccccc4)ccnc3O2)c1 (stereo not drawn) | 54.2%
O=C(CCn1cnc(-c2ccccc2)c1-c1ccccc1)N/N=C/c1ccccc1O | 55.9%
CCCC(=O)NC(c1ccc(Cl)cc1)c1ccc2cccnc2c1O (stereo not drawn) | 70.1%
COc1ccc(/C=C2/CCCC(CN(C)C)C2=O)cc1 (stereo not drawn) | 67.1%
CN(C)S(=O)(=O)c1ccc(-c2csc(N/N=C/c3ccc(O)cc3)n2)cc1 | 91.1%
O=C(O)c1ccc(CN2C(=O)c3cccc4c([N+](=O)[O-])ccc(c34)C2=O)cc1 | 100%
CCc1ccc(/C=C2\SC(=S)N(CCCC(=O)Nc3ccccn3)C2=O)cc1 | 25.6%
Cc1ccc(OCC(=O)c2cc(C)n(Cc3ccco3)c2C)c([N+](=O)[O-])n1 | 66.6%
CCSc1nc2ccccc2n1C(=O)/C=C\c1ccc(OC)c(OC)c1 | 81.2%
COc1cc(C(=O)N/N=C(\c2ccccc2)c2ccccn2)cc(OC)c1OC | 11.7%

From PubChem BioAssay AID624167 (Sanford-Burnham Center for Chemical Genomics, 2012)
